Hits are enriched below; roughly 3.2% of the tested compounds scored in any of these assays.
CHT block: human CHT choline transport inhibition. Q9GZV3. CHT-expressing cells, membrane potential dye, choline response; stronger effect = lower value. B-score at 10 µM. 310,000 tested, 0.86% active. AID 488975;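 active = B-score over 3 SD under the library average, and starting fluorescence ratio not unusually high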;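 note: choline stimulus applied at its EC90 after an EC20 pre-addition; B-score computed on integrated fluorescence ratio after choline addition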
Rce1 inhib: yeast Ras-converting enzyme inhibition; 290,000 tested, 0.27% active; Q03530; yeast membranes, quenched prenylated peptide cleavage fluorescence; calls only;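 active = fall in fluorescence gain of 50% or more versus controls, with final raw signal at or below 3038400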;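 note: plate controls were neutral control wells for no effect and wells lacking membranes for full effect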
TMEM16A act: activators or potentiators of mouse TMEM16A chloride channel; Q8BHY3; HEK293 TMEM16A/YFP-H148Q/I152L, iodide quench fluorescence; stronger effect = lower value; B-score at 10 µM; 340,000 tested, 0.3% active; AID 623877;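 active = fluorescence-ratio B-score plate-corrected deviation score at least 3 library SD below zero, with starting fluorescence score within 5 deviations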;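 note: channel opened by trigger with iodide after compound preincubation; score built on the fluorescence ratio of max minus min over baseline; more negative score means more quench and so TMEM16A activation or potentiation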
Target sequence (Q8BHY3 whole entry, looked up): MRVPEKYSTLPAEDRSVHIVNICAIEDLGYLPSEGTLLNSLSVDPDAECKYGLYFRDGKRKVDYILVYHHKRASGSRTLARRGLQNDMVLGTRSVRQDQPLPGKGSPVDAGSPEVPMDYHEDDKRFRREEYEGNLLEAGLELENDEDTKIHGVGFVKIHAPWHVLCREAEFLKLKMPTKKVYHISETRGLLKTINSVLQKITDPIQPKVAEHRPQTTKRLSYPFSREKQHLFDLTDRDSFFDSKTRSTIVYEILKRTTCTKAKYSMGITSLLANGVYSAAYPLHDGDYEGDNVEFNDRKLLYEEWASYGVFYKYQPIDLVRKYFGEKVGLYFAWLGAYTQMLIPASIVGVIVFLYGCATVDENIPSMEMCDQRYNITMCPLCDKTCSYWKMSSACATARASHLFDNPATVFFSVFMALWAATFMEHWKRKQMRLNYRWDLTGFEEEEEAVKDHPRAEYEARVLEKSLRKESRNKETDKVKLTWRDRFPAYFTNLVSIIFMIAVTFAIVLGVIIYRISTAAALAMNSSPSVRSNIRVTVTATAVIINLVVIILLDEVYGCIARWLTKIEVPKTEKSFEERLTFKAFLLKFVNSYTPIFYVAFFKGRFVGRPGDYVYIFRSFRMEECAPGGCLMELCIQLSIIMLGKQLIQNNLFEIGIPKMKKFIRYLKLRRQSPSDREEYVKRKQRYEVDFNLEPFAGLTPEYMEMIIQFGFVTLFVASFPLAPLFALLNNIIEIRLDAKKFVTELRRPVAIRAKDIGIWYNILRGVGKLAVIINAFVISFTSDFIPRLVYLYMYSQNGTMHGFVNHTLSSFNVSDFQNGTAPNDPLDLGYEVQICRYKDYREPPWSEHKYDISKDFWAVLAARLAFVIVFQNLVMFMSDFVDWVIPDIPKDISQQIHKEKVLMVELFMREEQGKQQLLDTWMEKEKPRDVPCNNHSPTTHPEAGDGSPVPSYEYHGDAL
CHT PAM: allosterically activates the human high affinity choline transporter; CHT-expressing cells, membrane potential dye, choline EC20; stronger effect = higher value; LV-AA mutant CHT in HEK293 cells; B-score at 10 µM; 310,000 tested, 0.49% active;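 active = initial fluorescence not abnormally high and integrated response B-score, plate-corrected, over 3 SD above library mean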
TMEM16A inh: inhibitors of mouse TMEM16A calcium-activated chloride channel | HEK293 TMEM16A/YFP iodide influx fluorescence, ionomycin | Q8BHY3 | 310,000 tested, 1.2% active | normalized B-score (activity score, 25-100; higher = stronger inhibition) at 10 µM;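 active = ratio plate-corrected score three or more library SD toward inhibition, starting fluorescence score within five deviations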;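 note: score derived from kinetic fluorescence span divided by baseline fluorescence per well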
Kir21 inh: inhibitors of mouse Kir2.1 inward-rectifier potassium channel. P35561. HEK293-Kir2.1, FluxOR thallium flux fluorescence; stronger effect = lower value. B-score at 10 µM. 310,000 tested, 0.85% active. AID 1672;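 active = fluorescence ratio B-score at or below minus 3 SD of library scores, with starting-brightness B-score within 2 SD, cut at about -4.2 in these data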;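 note: channel flux triggered by added potassium and thallium sulfate stimulus; B-score of peak minus minimum fluorescence over baseline after thallium stimulus; more negative B-score means stronger Kir2.1 block with less thallium influx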
* = called active by the depositor; i = inactive; nt = not tested or not shown; + = active, no number.

SMILES | CHT block | Rce1 inhib | TMEM16A act | CHT PAM | TMEM16A inh | Kir21 inh
CC(C)NCC(O)COCCOc1ccc(Br)cc1 (stereo not drawn) | i | + | i | i | i | 0.79
COc1ccc(-c2cc(-c3ccccc3)c(C#N)c(S(C)=O)n2)cc1 (stereo not drawn) | i | i | -8.1* | i | i | -0.09
CC(C)n1c(=NC(=O)c2ccco2)c(C#N)cc2c(=O)n3ccccc3cc21 | i | i | i | 7.2* | i | -0.73
CN(C)S(=O)(=O)c1cccc(COC(=O)c2cnccn2)c1 | i | i | i | i | i | 0.14
CCOC(=O)c1c(C)[nH]c2cc(Br)c(OC)cc12 | i | i | i | i | i | -0.21
O=C(Cc1ccccc1)Nc1ccc(N2CCOCC2)cc1N1CCOCC1 | i | i | i | i | i | 0.05
CCc1ccc2oc(=O)cc(CN(C)Cc3ccccc3)c2c1 | i | i | i | i | 100* | -0.98
Cn1c(CN2CCOCC2)c(C#N)c2ccccc21 | i | + | i | i | i | -0.28
CN(C)CCN(C)Cc1c2ccccc2c(CN(C)CCN(C)C)c2ccccc12 | i | i | -5.5* | i | i | -3.3
COc1cccc(NC(=O)Cn2c3ccccc3c3nc4n(c(=O)c32)CCCS4)c1 | i | i | -52* | i | i | -0.21
CC(C)(CNS(=O)(=O)c1cccs1)N1CCOCC1 | nt | nt | i | nt | nt | nt
COc1ccc(-c2nnc(SCCC(=O)O)n2-c2ccccc2)cc1OC | i | i | i | i | i | -2.3
COc1cccc(CNC(=O)CSCc2cnn(-c3ccccc3)c2-n2cccc2)c1OC | i | i | i | i | 100* | -2
CCN(CC)CCCCCOc1ccccc1OC | i | i | i | i | 25* | 1.1
Cc1c(NC(=O)CSc2nc(N)cc(N)n2)c(=O)n(-c2ccccc2)n1C | nt | nt | i | nt | nt | nt
CN(C(=O)COC(=O)c1nc(-c2ccccc2)n(-c2ccccc2)n1)C1CCS(=O)(=O)C1 (stereo not drawn) | i | i | i | i | i | 0.91
CC(C)(C)c1ccccc1OCCOCCNCc1ccccc1 | i | i | i | i | i | -9.3*
Clc1ccc(CN2CCC(Cc3ccccc3)CC2)cc1 | i | i | i | i | i | -7.5*
O=C(Nc1ccc2nc(-c3ccccc3)oc2c1)c1ccco1 | i | i | -14* | i | i | 0.8
COc1ccc2oc(CS(=O)c3ccccc3)c(C(=O)O)c2c1 (stereo not drawn) | i | i | i | i | i | -1.8
COc1ccc(-c2c(-c3ccccc3)n(C)c3ccccc23)cc1 | nt | nt | i | nt | nt | nt
COc1cccc(-c2csc(N3CCN(C(=O)NC45CC6CC(CC(C6)C4)C5)CC3)n2)c1 | i | + | i | i | i | 0
CCOC(=O)c1sc2nc(C3CC3)cc(-c3ccc(OC)cc3)c2c1N | i | + | i | i | i | -2.3
CCOC(=O)c1ccc(NC(=O)c2cccc(S(=O)(=O)N3CCOCC3)c2)cc1 | i | i | i | i | 100* | -0.59
CC(=O)c1sc(NC(=O)C2CCCN2S(=O)(=O)c2ccccc2F)nc1C (stereo not drawn) | nt | nt | i | nt | nt | nt
SMILES | CHT block | Rce1 inhib | TMEM16A act | CHT PAM | TMEM16A inh | Kir21 inh
COc1ccc(CNC2c3ccccc3-c3ccccc32)cc1OC | i | i | i | i | i | -4.4*
C=C(C)CNC(=O)c1ccc2nc(Cc3ccc(OC)cc3)oc2c1 | i | i | i | i | i | -1.4
Cc1nc(OCC(=O)c2ccc(Cl)cc2)c(C#N)c2c1COC(C)(C)C2 | i | i | i | i | i | -0.84
CCCCn1cnc2c(c(-c3ccccc3)c(-c3ccccc3)n2Cc2ccco2)c1=N | i | i | i | i | 100* | -10
C=CCn1c(=O)c(C#N)cc2c(=O)n3ccccc3nc21 | i | i | i | 7.2* | i | 0.31
C=CCn1c(CCNC(=O)c2cccs2)nnc1SCC(=O)c1ccc(Cl)cc1 | i | i | i | i | i | -0.35
CCCCN(CC(=O)NC1CCCC1)C(=O)C(=O)Nc1ccc2c(c1)OCCO2 | i | i | i | i | i | 1.1
COc1nnc(-c2ccc(N3CCCCC3)c(NC(=O)C3CCCCC3)c2)c2ccccc12 | i | i | i | i | 100* | -0.4
Cc1ccc(SC/C(O)=C(\C#N)c2nc3ccccc3s2)cc1 | i | i | i | i | 25* | -0.23
Cc1ccc(NC(=O)c2ccc(COc3ccc4c(c3)CCC4)cc2)c(C)c1 | i | i | i | i | i | -0.01
COc1ccc(C(=O)NC2CCSc3ccccc32)cc1F (stereo not drawn) | i | nt | i | i | i | 1.7
CC(=O)c1ccc(NC(=O)c2ccc(C)c(S(=O)(=O)N3CCOCC3)c2)cc1 | i | i | i | i | i | 2
Cc1ccc(S(=O)(=O)Nc2cc(C(F)(F)F)ccc2N2CCOCC2)c(C)c1 | i | i | -14* | i | i | 1.3
O=C(Nc1sc2c(c1C(=O)O)CCC2)c1ccccc1 | i | i | i | i | i | 0.98
Cc1ccc(OCC(=O)NNC(=O)CCc2ccccc2)c(Br)c1 | i | nt | i | i | i | -1.4
CCOC(=O)C1CCN(C(=O)C2CCCN(c3ncnc4c3nc3n4CCCCC3)C2)CC1 (stereo not drawn) | i | i | i | i | i | 0
CCN(CC)C(=O)Cn1cc(S(=O)(=O)CC(=O)N2CCOCC2)c2ccccc21 | i | i | i | i | i | 1.2
CCOc1ccc(NC(=O)CCSc2ccc(C)cc2)cc1 | i | + | i | i | i | -0.06
CC1(NC(=O)Cn2cc(C(F)(F)F)ccc2=O)CCS(=O)(=O)C1 (stereo not drawn) | nt | nt | i | nt | nt | nt
COc1cc(Cl)ccc1OCc1cc(C(=O)N(C)CC2CCCCO2)no1 (stereo not drawn) | i | i | i | i | i | -4.5*
C#CCOCCOCCOCCNc1nc(N2CCN(C(=O)CCCCCCCCCCNC(=O)[C@H](CO)n3cc(CCCSC)nn3)CC2)nc(N2CCN(C(=O)CCCCCCCCCCNC(=O)[C@H](CCCN=C(N)N)n3cc(C[C@@H](C)CC)nn3)CC2)n1 | i | nt | -32* | i | 25* | nt
